Results filed as inconclusive are left out. The source made the active and inactive calls. The call rests on the fitted dose curve; in most records, active means well fitted curve in the direction sought with a large enough effect; inconclusive means small, poorly fitted or top-dose-only effect, or another doubt; inactive means no such curve, though single readings can be large; an effect the other way counts as inactive or inconclusive.
Legend:
[1] = qHTS assay for measurement of the activity of small molecule inhibitors on Zika virus induced Caspase-3 activity in human iPSC derived neural progenitor cells (hNPCs) (AID 1224857); further: nearly all actives have a fitted effect of over 65% in size
Method in brief: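 Quantitative HTS format: human iPSC neural progenitors, 1 h compound pretreatment, ZIKV 2 FFU/cell for 6 h at 37 C. Percent inhibition derived from luminescent caspase-3/7 signal between uninfected and infected controls.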

[2] = qHTS assay for measurement of the activity of small molecule inhibitors on Zika virus induced Caspase-3 activity in human astrocytoma cells (AID 1224859)
Method in brief: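 Readout is luminescence from Caspase-Glo 3/7 added after a 6 h ZIKV infection (2 FFU/cell) of compound-pretreated (1 h) SNB-19 cells; data expressed as % inhibition versus uninfected and infected wells.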

[3] = qHTS assay to identify small molecule inhibitors of chordoma cells - UCH-1 (AID 1259355); further: nearly all actives have a fitted effect of over 55% in size
Method in brief: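 Luminescent ATP read-out (CellTiter-Glo, 30min at room temperature) measured viability of UCH-1 cells exposed for 48hr to test drugs at 15 concentrations, co-dosed with a five-agent combination of auranofin, camptothecin, doxorubicin, rubitecan and topotecan.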

[4] = qHTS assay to identify small molecule inhibitors of chordoma cells - UCH-2 (AID 1259356); further: series mostly up to about 46 µM
[5] = P-glycoprotein substrates identified in KB-8-5-11 adenocarcinoma cell line, qHTS therapeutic library screen (AID 1346987); conditions: outcome: dose series up to 44.5 µM; further: series mostly up to about 44 µM; nearly all actives have a fitted effect of over 65% in size
Method in brief: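 Steps: plate 500 KB-8-5-11 cells/well in DMEM + 10% FCS (colchicine removed); pin compounds in dose-response; incubate 72 h, 37 degree C, 5% CO2; add CellTiter-Glo, 5 min; read luminescence.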

[6] = NS1 protein of Zika virus - qHTS assay to identify small molecule inhibitors in human HEK 293 cells (AID 1347053); further: series mostly up to about 46 µM; nearly all actives have a fitted effect of over 55% in size
Method in brief: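 HEK 293; 20 h pre-culture, 37 C/5% CO2; cpd 1 h pre-infection; ZIKV MR766, MOI = 0.5, 24 h, 37 C; TR-FRET NS1 readout (two anti-NS1 Abs); norm. to no-virus vs infected.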

[7] = qHTS of pediatric cancer cell lines to identify multiple opportunities for drug repurposing: Primary screen for TC32 cells (AID 1347089); further: nearly all actives have a fitted effect of over 60% in size
Method in brief: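 Measured quantity: luminescence from CellTiter-Glo, reflecting metabolically active TC32 cells following 48 h of compound. Curves came straight from multi-point titrations, with 8 or 11 points in primary and 11 in confirmatory screening.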

[8] = qHTS of pediatric cancer cell lines to identify multiple opportunities for drug repurposing: Primary screen for DAOY cells (AID 1347090); further: series mostly up to about 46 µM; nearly all actives have a fitted effect of over 55% in size
Method in brief: (§1)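 Eight- or eleven-point concentration series, 48 h treatment at 37 degrees C in growth media; readout CellTiter-Glo luminescence. Potency and efficacy were taken from the concentration-response curves.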

[9] = qHTS of pediatric cancer cell lines to identify multiple opportunities for drug repurposing: Primary screen for SJ-GBM2 cells (AID 1347091)
Method in brief: as §1

[10] = qHTS of pediatric cancer cell lines to identify multiple opportunities for drug repurposing: Primary screen for A673 cells (AID 1347092); further: nearly all actives have a fitted effect of over 45% in size
Method in brief: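 Cells are plated, rested 5 h, dosed by pintool, incubated 48 h, then lysed with CellTiter-Glo and read by luminescence. DMSO is the neutral control; bortezomib at 2.3 uM final is the positive control.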

[11] = qHTS of pediatric cancer cell lines to identify multiple opportunities for drug repurposing: Primary screen for SK-N-MC cells (AID 1347093); further: series mostly up to about 46 µM
Method in brief: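 Metabolically active cells were quantified by ATP-dependent luminescence (CellTiter-Glo, 15 min at room temperature) following 48 h treatment. Cells had been plated at 500-1,000 per well and settled for 5 h beforehand.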

[12] = qHTS of pediatric cancer cell lines to identify multiple opportunities for drug repurposing: Primary screen for BT-37 cells (AID 1347094); further: series mostly up to about 57 µM
Method in brief: (§2)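 CRCs from 8- or 11-point titrations (lowest final 0.59 nM NPC, 0.78 nM MIPE). Cell viability: CellTiter-Glo after 48 h incubation, 15 min room-temperature development, luminescence imaging.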

[13] = qHTS of pediatric cancer cell lines to identify multiple opportunities for drug repurposing: Primary screen for NB-EBc1 cells (AID 1347095)
Method in brief: as §2

[14] = qHTS of pediatric cancer cell lines to identify multiple opportunities for drug repurposing: Primary screen for U-2 OS cells (AID 1347096); further: nearly all actives have a fitted effect of over 50% in size
Method in brief: (§3)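 Cells (500-1,000/well) in growth media were settled 5 h at 37 degrees C, then given compounds for 48 h. Viability was read as CellTiter-Glo luminescence. Primary runs used MIPE at 11 points (0.78 nM-46 µM) and NPC at 8 points (0.59 nM-46 µM); follow-ups used 11 points.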

[15] = qHTS of pediatric cancer cell lines to identify multiple opportunities for drug repurposing: Primary screen for Saos-2 cells (AID 1347097); further: nearly all actives have a fitted effect of over 40% in size
Method in brief: as §2

[16] = qHTS of pediatric cancer cell lines to identify multiple opportunities for drug repurposing: Primary screen for NB1643 cells (AID 1347099); further: nearly all actives have a fitted effect of over 50% in size
Method in brief: as §2

[17] = qHTS of pediatric cancer cell lines to identify multiple opportunities for drug repurposing: Primary screen for LAN-5 cells (AID 1347100)
Method in brief: as §3

[18] = qHTS of pediatric cancer cell lines to identify multiple opportunities for drug repurposing: Primary screen for BT-12 cells (AID 1347101); further: nearly all actives have a fitted effect of over 25% in size
Method in brief: (§4)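 Cells (500-1,000/well) rested 5 h, then received compounds for 48 h; metabolically active cells were measured by CellTiter-Glo luminescence. Final concentrations spanned up to 46 µM (MIPE, 11-point) or 0.59 nM-46 µM (NPC, 8-point) in primary screens, 11-point in follow-ups.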

[19] = qHTS of pediatric cancer cell lines to identify multiple opportunities for drug repurposing: Primary screen for SK-N-SH cells (AID 1347098);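 further: DMSO served as neutral control and bortezomib at 2.3 µM as positive control; nearly all actives have a fitted effect of over 65% in size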
Method in brief: as §4

Measured: Potency

CC1(C)S[C@@H]2[C@H](N=CN3CCCCCC3)C(=O)N2[C@H]1C(=O)O
not listed: [19]
inactive: all other assays above

NC(=O)NS(=O)(=O)c1ccc(N)cc1
not listed: [19]
inactive: all other assays above

Cc1cc(NC(=O)C2=C(O)c3ccccc3S(=O)(=O)N2C)no1
not listed: [15]
inactive: all other assays above

CNc1c2c(nn1C)CCCC2
inactive: all assays above

Cn1cc(C(=O)[C@@H]2CCc3nc[nH]c3C2)c2ccccc21
not listed: [19]
inactive: all other assays above

C=CCSCC1Nc2cc(Cl)c(S(N)(=O)=O)cc2S(=O)(=O)N1 (configuration not stated)
not listed: [15]
inactive: all other assays above

CCc1cccc(CC)c1NC(=O)CN(CC(=O)O)CC(=O)O
not listed: [11] | [15]
inactive: all other assays above

CC(=O)Nc1cccc(O)c1
not listed: [11] | [15]
inactive: all other assays above

Cn1c(=O)c2c(ncn2CCO)n(C)c1=O
not listed: [11] | [18]
inactive: all other assays above

CC(=O)N[C@@H](CC(C)C)C(=O)O
not listed: [11]
inactive: all other assays above

C=CCNC(N)=S
not listed: [11] | [15] | [18]
inactive: all other assays above

OCc1ccc(Cl)cc1Cl
not listed: [15] | [19]
inactive: all other assays above

CC1CC(OC(=O)c2ccccc2O)CC(C)(C)C1 (configuration not stated)
not listed: [11]
inactive: all other assays above

C=CCOc1ccccc1OCC(O)CNC(C)C (configuration not stated)
not listed: [11]
inactive: all other assays above

CC(C(=O)O)c1ccc2c(c1)Cc1cccnc1O2 (configuration not stated)
not listed: [15]
inactive: all other assays above

CCCCCCCCCCCCCCCCCCO
not listed: [11] | [15]
inactive: all other assays above
